Source: PubChem BioAssay (Broad Institute)
Most compounds without a hit are left out; they make up all but 1.5% or so of the library.
RAD52 anneal inh: RAD52 (human) annealing inhibition | AID 651710 | P43351 | hit rate 0.46% among 360,000 | recombinant RAD52 DNA annealing, FRET fluorescence | inhibition, % at 18.7 µM;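 active means every replicate showing at least 50% inhibition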
Target sequence (P43351 whole entry, looked up): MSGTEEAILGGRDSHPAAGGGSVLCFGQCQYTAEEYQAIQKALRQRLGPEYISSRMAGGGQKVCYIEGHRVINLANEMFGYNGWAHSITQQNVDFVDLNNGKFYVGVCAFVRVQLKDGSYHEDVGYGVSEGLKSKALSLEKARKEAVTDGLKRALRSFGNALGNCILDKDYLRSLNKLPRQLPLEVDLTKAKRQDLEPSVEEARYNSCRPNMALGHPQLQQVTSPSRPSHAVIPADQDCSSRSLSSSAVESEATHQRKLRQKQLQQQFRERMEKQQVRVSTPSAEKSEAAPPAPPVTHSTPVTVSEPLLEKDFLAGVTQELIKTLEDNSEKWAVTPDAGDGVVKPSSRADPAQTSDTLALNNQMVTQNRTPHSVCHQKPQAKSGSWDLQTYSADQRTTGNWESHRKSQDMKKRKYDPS
F508del corr: CFTR F508del correction in bronchial cells | CFBE cells, YFP halide quenching; stimulated with forskolin plus potentiator P3; % fluorescence drop versus neutral controls | activity (quench increase), % at 7.58 µM | hit rate 0.36% among 350,000;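 active means mean added fluorescence quench of at least 8% versus neutral control, with both replicates also reaching 8%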;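 further: cells transiently co-express mutant CFTR-F508del with the halide-sensitive YFP; corrector assay measuring rescue of mutant channel to the surface after 24 h compound exposure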
RAD54 branch: inhibitors of human RAD54 branch migration; inhibition, % at 10.4 µM; RAD54 Holliday junction branch migration, FAM/BHQ fluorescence; AID 602329; Q92698; hit rate 0.14% among 360,000;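 active means mean normalized replicate activity at least 40 and at least half of replicates scoring 40 or more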;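 further: 0% = median of neutral control wells and 100% = median of positive control wells; inhibitors cause a drop in the FAM fluorescence signal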
PvdQ inh: P. aeruginosa PvdQ acylase inhibition; purified PvdQ acylase, fluorescence plate reader; hit rate 0.063% among 340,000; inhibition, % at 10 µM; in the data active means inhibition above about 30%, passing the limit was not always enough;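 further: 0% = vehicle neutral wells and 100% = reference inhibitor wells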
dFosB activator: mouse delta FosB homodimer activation | P13346 | purified delta FosB, TAMRA-CDK5 oligo fluorescence polarization; percent of positive-control signal above neutral wells | activation, % at 25 µM | hit rate 0.99% among 340,000;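 active means mean activation above about 17%, with every replicate also reaching it, limit read from the data, passing the limit was not always enough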
N-glyco inh: N-linked glycosylation inhibition; D54 ERlucT glycosylation luciferase reporter, 24 h; percent of 100 nM tunicamycin response; reporter increase, % at 12.5 µM; hit rate 0.23% among 360,000; AID 588692;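 active means mean luciferase reporter signal, scaled so untreated is 0 and the glycosylation-blocking control 100, at or above a set limit in every replicate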;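 further: luciferase carries N-glycosylation sites so blocking glycosylation raises the light; 0% = median of neutral control wells and 100% = median of 100 nM tunicamycin wells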
* marks the source's active call; other numbers are inactive results; ! = not confirmed by another sample.

COc1ccccc1-c1c(C#N)c(N)nc2c1CCc1ccccc1-2 was read as PvdQ inh -57, dFosB activator -7 and N-glyco inh 32*.
`NC(c1ccccc1)c1csc(Nc2ccc(C(=O)NCCO)cc2)n1` (stereo unspecified) gave RAD52 anneal inh 21, F508del corr 2, RAD54 branch 9 and N-glyco inh 2.
For CN(C)CC#Cc1ccc([C@@H]2[C@@H](CO)N3CCCCN(C(=O)CN(C)C)C[C@@H]23)cc1 the results were RAD52 anneal inh 71*, F508del corr -1 and RAD54 branch -16.
For OC[C@@H]1CN(Cc2ccc(-c3ccccc3)cc2)C[C@H](n2cnc3c(NC4CC4)ncnc32)O1 the results were RAD52 anneal inh -11, F508del corr 8.6*, RAD54 branch 7 and N-glyco inh -2.
Screening O=C(O)C[C@H]1C[C@@H]2c3cc(NS(=O)(=O)c4ccccc4)ccc3O[C@@H]2[C@H](CO)O1 returned RAD52 anneal inh -39, F508del corr -2 and RAD54 branch -3.
`CC(C)CC#Cc1ccc([C@@H]2[C@@H](CO)N3CCCCN(C(=O)NC4CCCC4)C[C@H]23)cc1` gave RAD52 anneal inh 27, F508del corr 9.8* and RAD54 branch -12.
Screening Nc1ccn(C2OC(CO)C(O)C2O)c(=O)n1 (stereo unspecified) returned RAD52 anneal inh -48, F508del corr 9.7*, RAD54 branch -3 and N-glyco inh -4.
For CCc1ccc2nc(N(CCCN(C)C)C(=O)c3ccc(S(=O)(=O)N4CCCC4)cc3)sc2c1 the results were RAD52 anneal inh 21, F508del corr -3, RAD54 branch 1, PvdQ inh -7 and dFosB activator 7.
Screening Cn1nc(C(F)(F)F)c(/C=N/OC(=O)c2ccccc2Cl)c1SCc1ccccc1Cl returned RAD54 branch 0, PvdQ inh -10, dFosB activator 5 and N-glyco inh 58*.
`COc1cc(C2C3=C(Nc4nc(N)[nH]c(=O)c42)c2ccccc2C3=O)ccc1O` (stereo unspecified) gave RAD52 anneal inh 22, F508del corr -2, RAD54 branch 33, PvdQ inh -10, dFosB activator 43* and N-glyco inh 0.
For COc1cccc(NC(=O)N[C@H]2C=C[C@H](CC(=O)N3CCCCC3)O[C@H]2CO)c1 the results were RAD52 anneal inh -15, F508del corr 1 and RAD54 branch -2.
For CNC(=O)C[C@@H]1CC[C@H]2[C@@H](COc3ccc(NC(=O)c4ccc(F)cc4)cc3C(=O)N2C)O1 the results were RAD52 anneal inh 4, F508del corr 4 and RAD54 branch 0.
For C[C@@H]1CN([C@H](C)CO)C(=O)c2cccc(NS(=O)(=O)c3cn(C)cn3)c2O[C@@H]1CN(C)Cc1ccccc1 the results were RAD52 anneal inh -8, F508del corr 0 and RAD54 branch -3.
Cc1ccccc1-c1ccc([C@@H]2[C@@H](CO)N3C(=O)CN(C(=O)Nc4ccc(F)cc4)C[C@@H]23)cc1 was read as RAD52 anneal inh -17 and F508del corr 0.
CCC(=C(c1ccccc1)c1ccc(OCCN(C)C)cc1)c1ccccc1 was read as RAD52 anneal inh 15, F508del corr 0, RAD54 branch -1 and N-glyco inh 1.
For COc1cccc(NC(=O)Nc2ccc3c(c2)C(=O)N(C)C[C@H](OC)[C@@H](C)CN(C)[C@H](C)CO3)c1 the results were RAD52 anneal inh 94*, F508del corr 1 and RAD54 branch 4.
O=C(NCc1cccs1)c1cc(-c2ccccc2)nn1CC1CC(c2cccc([N+](=O)[O-])c2)=NO1 (stereo unspecified) was read as RAD52 anneal inh -5, F508del corr 8.6*, RAD54 branch 10, PvdQ inh -2, dFosB activator -4 and N-glyco inh -5.
For COc1ccccc1NC(=O)N1CC[C@H]2[C@@H]1c1cc(C#Cc3ccc(F)cc3)ccc1N(C)[C@H]2CO the results were RAD52 anneal inh 74*, F508del corr -3 and RAD54 branch -2.
For O=c1cnc2ccccc2n1CC1CCCCC1 the results were RAD52 anneal inh -3, F508del corr 8.6*, PvdQ inh -7, dFosB activator -5 and N-glyco inh -3.
`C/C=C/c1ccc2c(c1)O[C@@H](CN(C)C(=O)NCCC)[C@@H](C)CN([C@@H](C)CO)S2(=O)=O` gave RAD52 anneal inh 24, F508del corr 1 and RAD54 branch -7.
CN(C)C(=O)c1cccc(-c2ccc(C3[C@H]4CNC[C@@H]3N4Cc3cc(F)ccc3F)cc2)c1 (stereo partly specified) was read as RAD52 anneal inh -19 and F508del corr -3.
`CCc1ccc(N2C(=O)Nc3ccccc3C2(O)C(=O)N2CCN(c3ccccn3)CC2)cc1` (stereo unspecified) gave RAD52 anneal inh -9, F508del corr -6, RAD54 branch 2, PvdQ inh 0, dFosB activator 0 and N-glyco inh 38*.
Screening CCCCCCCC(=O)OCC(COC(=O)CCCCCCC)OC(=O)CCCCCCC returned RAD52 anneal inh -8, F508del corr -3, RAD54 branch -7, PvdQ inh -15, dFosB activator -6 and N-glyco inh 0.
Screening O=C(NCC1CC1)[C@H]1[C@H](CO)[C@H]2Cn3c(ccc(-c4ccccc4)c3=O)[C@H]2N1Cc1cocn1 returned RAD52 anneal inh 5, F508del corr 2 and RAD54 branch -33.
For COc1ccc(NC(=O)Nc2ccc3c(c2)C(=O)N([C@H](C)CO)C[C@H](C)[C@@H](CN(C)Cc2ccc(C(F)(F)F)cc2)OCCCC[C@H](C)O3)cc1 the results were RAD52 anneal inh -111, F508del corr -2 and RAD54 branch -6.
`O=C(C[C@H]1C[C@H]2c3cc(NC(=O)c4ccc5c(c4)OCO5)ccc3O[C@H]2[C@H](CO)O1)NC1CCCC1` gave RAD52 anneal inh -6, F508del corr -3 and RAD54 branch -14.
Screening Oc1c(Cl)cc(CN2CCOCC2)c2cccnc12 returned RAD52 anneal inh -15, F508del corr 27*, RAD54 branch 3, PvdQ inh -2, dFosB activator -8 and N-glyco inh 2.
`CCOC(=O)NC(=O)CSc1nc(C)cc(C(F)(F)F)c1C#N` gave RAD54 branch -18, PvdQ inh -10, dFosB activator 0 and N-glyco inh 0.
C[C@@H]1CN([C@@H](C)CO)C(=O)c2cccc(NC(=O)NC3CCCCC3)c2O[C@H]1CN(C)S(C)(=O)=O was read as RAD52 anneal inh 11, F508del corr 4 and RAD54 branch -10.
Screening CC(NC(=O)c1cc(S(=O)(=O)N2CCOCC2)ccc1F)c1ccc(-n2ccnc2)cc1 (stereo unspecified) returned RAD52 anneal inh -18, F508del corr 11*, RAD54 branch -10, PvdQ inh -15, dFosB activator -10 and N-glyco inh -2.
